# Test results reported in the OligoGym collection.
# Biological target: MTX3
# Test: pooled miR-30 sensor sort-seq; sequence = guide strand
# Conditions: shRNA
# Note: reference of the scale not given here.
row,Sequence,sensor-assay potency score (higher = more potent)
1,TTGCTGAGAGTTCATAATCAGC,-1.72
2,TAAAGTAATTGTCACTCTCAAC,-1.48
3,TTTAGGAAACCGTACTTTGTAA,-0.773
4,TATCACATTGACTTTCAAGGGT,0.582
5,ATAATCAGCATTATATTTCTGT,0.674
6,TAATTGTCACTCTCAACCCAGA,-0.703
7,TTGGCGAAGATTGTCATCCATC,-1.1
8,TAGAAGATTTAGGCACTCCTTG,-0.542
9,TTATCTATCACATTGACTTTCA,-0.0166
10,TTTGCCTTCACACACTTGGTGT,-0.519
11,TTTTGGTTTAGAGTCTTCCTTA,0.00174

# Biological target: MUC16
# Test: as above
# Conditions: shRNA
row,Sequence,sensor-assay potency score (higher = more potent)
1,TTGACATAGAGACTGTTCCGGT,-0.323
2,TTGACATAGAGACTGTCCCTGT,-0.193
3,TTGACATAGAAACTATTGCTTG,-0.839
4,TTGACATAGAGACTGTGCCTGT,-0.153
5,TTGGACTTTCTGAACTAGCGTG,-0.377
6,TAGTTGTCGTTGAAACAGCTGA,-0.38
7,TTCAGTAGTAGCACTAGTGGGC,0.151
8,TTGTCTGTGATGTTGAACTTGA,-0.129
9,TTGTCTTTGAAACCAGTTCTGG,-0.722
10,TTTGTCTCTGTTGTTGAGCTGG,0.192
11,TTGACATAGAGACTGTTCCTGT,-0.0675
